Laboratory results from PMC4552634, “A New Set of Chemical Starting Points with Plasmodium falciparum Transmission-Blocking Potential for Antimalarial Drug Discovery” (PLoS ONE, 2015).
Where two headings read alike, the source gives them in different places. Screen size: about 13,000 compounds; about 3,200 (25%) showed an effect of 50% or more. Some of the results follow.

Test system: P. falciparum stage V gametocytes
Design: BacTiter-Glo ATP luminescence viability of purified stage V gametocytes in 384-well plates, per cent inhibition versus DMSO
Conditions: 48 h, 5 µM, inhibitor

SMILES	% Inhibition [%]	% Inhibition (% Inhibition) [%]
CN1CCC[C@@H](Oc2cc3c(cc2Br)CCN3C(=O)Nc2ccc(-c3ccncc3)c(Cl)c2)C1 [TCMDC-139237]	-19.19	–
Cc1cccc2[nH]c(-c3ccc(-c4cccc(NC(=O)c5cncn5C)c4)cc3)nc12 [TCMDC-137057]	-16.54	–
CCCCCCOc1ccc(C(N)=NCc2ccccc2)c2c1CCCC2 [TCMDC-131554]	15.01	–
O=C(C=Cc1ccccc1Br)NC1CCC(CN2CCC(c3c[nH]c4ccccc34)CC2)CC1 (stereo not shown) [TCMDC-139905]	–	19.58
O=C(Nc1ccc(-c2cccc(-c3nc4ccc(F)cc4[nH]3)c2)cc1)Nc1ccc(F)c(F)c1F [TCMDC-133235]	-6.689	–
FC(F)(F)c1cnc(Sc2nnc(-c3ccncc3)o2)c(Cl)c1 [TCMDC-123767]	83.92	–
COc1ccc2nc(/C=C/c3cccc4ccc(C)nc34)[nH]c2c1 [TCMDC-138821]	-26.73	–
CC(C)(C)OC(=O)c1c(NC(=O)/C=C/c2ccc(O)c(O)c2)sc2c1CCCC2 [TCMDC-131558]	-45.09	–
CC(=O)Nc1cccc(C(=O)Nc2ccc(-c3cccc(-c4nc5ccc(C(F)(F)F)cc5[nH]4)c3)cc2)c1 [TCMDC-132140]	-29.21	–
Cc1ccnc2nc(C(=O)Nc3cc(C(F)(F)F)ccc3N3CCCCC3)nn12 [TCMDC-124492]	-24.2	–
O=C(Nc1ccc(Cl)cc1)c1cccc(CN2CCCN(Cc3cccc(O)c3)CC2)c1 [TCMDC-135963]	-7.455	–
CC1Cc2ccccc2N1CC(=O)Nc1cc(C(F)(F)F)ccc1-n1cncn1 (stereo not drawn) [TCMDC-124870]	-73.33	–
FC(F)(F)c1ccc(NC(=S)N2CCC(CCN3CCC(c4c[nH]c5ccccc45)CC3)CC2)cc1 [TCMDC-140188]	107.1	–
Cc1cc(C)c(NC(=O)N2CCCN(CCCCCNC(=O)/C=C/c3ccc(Cl)c(Cl)c3)CC2)c(C)c1 [TCMDC-135753]	28.16	–
O=C(Nc1cccc(CN2CCN(Cc3ccc(O)cc3)CC2)c1)c1ccc(-c2ccccc2)cc1 [TCMDC-141886]	12.46	–
CN1CCC(c2ccc(NC(=O)c3ccc(-c4cccc(C(F)(F)F)c4)o3)cc2)CC1 [TCMDC-134195]	6.508	–
CCCCCN1CCCC(CNS(=O)(=O)c2cccc(C(=O)Nc3ccc(C(F)(F)F)cc3)c2)C1 (stereo not shown) [TCMDC-133672]	-63.4	–
COc1ccc2ncc(F)c([C@H](O)CN3CCC(NCc4ccc5c(c4)OCCO5)CC3)c2c1 [TCMDC-135828]	-2.76	–
O=C(C=Cc1cccc(Cl)c1Cl)NC1CCC(CN2CCC(c3c[nH]c4ccccc34)CC2)CC1 (stereo not shown) [TCMDC-139920]	–	-3.877
O=C(Nc1ccc(Cl)cc1)Nc1ccc(-c2cccc(-c3nc4ccccc4[nH]3)c2)cc1 [TCMDC-133187]	-14.37	–
CCOC(=O)c1ccc(NC(=O)N(Cc2ccc(-c3ccc(CN4CCNCC4)cc3)cc2)C2CCN(Cc3ccccc3)CC2)cc1 [TCMDC-139651]	101.9	–
COc1ccc(CNC2Cc3ccccc3C2)cc1-c1ccc(S(=O)(=O)NCc2cccnc2)s1 [TCMDC-132260]	33.12	–
COc1cccc(NC(=O)Nc2cc(C)nc3ccccc23)c1 [TCMDC-138950]	-4.503	–

SMILES	% Inhibition [%]	% Inhibition (% Inhibition) [%]
COc1ccccc1N(C)CCNc1cc(C)nc(Nc2ccc(C)cc2)n1 [TCMDC-133456]	-44.09	–
Clc1ccc(C2CCN(CCCOc3ccc4c(c3)CCNCC4)CC2)cc1 [TCMDC-141782]	72	–
O=C(C1CCN(c2nnnn2-c2ccccc2)CC1)N1CCc2ccccc2C1 [TCMDC-123642]	26.99	–
CCCCCCCCN1CCCN(C(=O)c2cccc(NC(=O)Nc3ccc4ccccc4c3)c2)CC1 [TCMDC-141690]	-11.26	–
CC(=O)Nc1ccc(C(=O)Nc2cccc(-c3ccc(-c4nc5ccccc5[nH]4)cc3)c2)cn1 [TCMDC-136827]	76.21	–
Cc1ccc(CNC(=O)[C@H](CC(C)C)Nc2cc(C)nc(Nc3ccccc3)n2)cc1 [TCMDC-134740]	5.216	–
COc1cc(Br)c(NC(=O)Nc2ccc(C(F)(F)F)c(O[C@@H]3CCN(C)C3)c2)cc1OC [TCMDC-135186]	-75.17	–
CCc1c[nH]c2c(N3CCCS3(=O)=O)cc(C(=O)N[C@@H](Cc3ccccc3)[C@H](O)CNC(C)(C)CCCC(C)C)cc12 [TCMDC-135168]	100.1	–
CC(=O)Nc1ccc(Nc2c3ccccc3nc3ccccc23)cc1 [TCMDC-124356]	67.17	–
COc1cccc(NC(=O)c2cc([N+](=O)[O-])ccc2NC(=O)CN2CCc3ccccc3C2)c1 [TCMDC-123678]	69.57	–
CC[C@@]1(O)C(=O)OCc2c1cc1n(c2=O)Cc2c-1nc1cc3c(cc1c2CN1CCOCC1)OCO3 [TCMDC-131876]	7.387	–
CC(C)CNCc1cccc(-c2cccc(CN(C(=O)Nc3ccccc3)C3CCN(Cc4ccccc4)CC3)c2)c1 [TCMDC-140584]	53.9	–
COc1ccc(NC(=O)/C=C/c2cc(F)cc(C(F)(F)F)c2)cc1OCCN(C(C)C)C(C)C [TCMDC-140669]	-66.83	–
Cn1cncc1CCCN(Cc1ccc(-c2ccc(C(F)(F)F)cc2)cc1)C(=O)Cn1c(CCc2cccc(F)c2F)cc(=O)c2cccnc21 [TCMDC-141502]	-3.632	–
O=C(/C=C/c1ccccc1Cl)NC1CCC(CN2CCC(c3c[nH]c4ccccc34)CC2)CC1 (stereo not shown) [TCMDC-139699]	–	83.67
O=C(C=Cc1ccccc1C(F)(F)F)NC1CCC(CN2CCC(c3c[nH]c4ccccc34)CC2)CC1 (stereo not shown) [TCMDC-139915]	–	18.99
FC(F)(F)c1ccc(CNC2CCN(CC3CCCCC3)CC2)cc1 [TCMDC-141661]	-50.93	–
COc1ccc(S(=O)(=O)NCC2CCCN(CCCCCNC(=O)/C=C/c3ccc(Cl)c(Cl)c3)C2)cc1 (stereo not drawn) [TCMDC-139595]	95.6	–
COc1ccc(NC(=O)c2ccc(-c3nc(-c4cccc(C(F)(F)F)c4)cs3)cc2)cc1N1CCN(C)CC1 [TCMDC-138686]	5.66	–
Cc1ccc([S+]([O-])Cc2ccc(Cl)cc2)cc1 (stereo not drawn) [TCMDC-131393]	8.887	–
O=C(/C=C/c1ccc(Cl)c(Cl)c1)NCCCCCCN1CCCN(C(=O)Nc2cc(F)cc(F)c2)CC1 [TCMDC-135941]	5.109	–
O=C(/C=C/c1ccc(Cl)c(Cl)c1)NCCCCCN1CCCC(CCCNC(=O)Nc2ccc(C(F)(F)F)cc2)C1 (stereo not shown) [TCMDC-139517]	56.6	–
Cc1ccc2nc(C)cc(NN=Cc3ccccc3F)c2c1 [TCMDC-142065]	60.82	–

SMILES	% Inhibition [%]	% Inhibition (% Inhibition) [%]
COc1ccc(NC(=O)[C@H](CC(C)C)Nc2cc(C)nc(NCC3CCCCC3)n2)cc1 [TCMDC-134917]	-43.94	–
CCCCCN1CCCC1CNS(=O)(=O)c1ccc(C(=O)Nc2cccc(C(F)(F)F)c2)cc1 (stereo not shown) [TCMDC-133688]	-7.266	–
Cc1nc(NC2=NCN(CCCN3CCOCC3)CN2)nc2c(C)cccc12 [TCMDC-125086]	47.98	–
O=C(C=Cc1ccccc1Br)NC1CCC(CN2CCC(c3c[nH]c4ccccc34)CC2)CC1 (stereo not shown) [TCMDC-139917]	–	13.62
Cc1ccccc1NC(=O)C1CSCN1C(=O)OCc1ccccc1 (stereo not drawn) [TCMDC-125742]	-21.88	–
Fc1ccc(NC(=S)NN=Cc2ccccn2)cc1 [TCMDC-125521]	108.6	–
COc1cccc(C(=O)Nc2ccc(Nc3nc(C)cc(N(C)C)n3)cc2)c1 [TCMDC-124720]	-4.624	–
O=C(/C=C/c1ccccc1O)NC1CCC(CN2CCC(c3c[nH]c4ccccc34)CC2)CC1 (stereo not shown) [TCMDC-139720]	–	84.95
Cc1cc(N[C@@H](Cc2ccccc2)C(=O)NCCc2ccccc2)nc(NCCc2ccccc2)n1 [TCMDC-134776]	144.5	–
CC1Cc2ccccc2N1S(=O)(=O)c1cccc(C(=O)Nc2nc(-c3ccccn3)cs2)c1 (stereo not drawn) [TCMDC-124559]	76.73	–
COc1ccc(NC(=O)N2CCc3ccc(OCCN(C(C)C)C(C)C)cc32)cc1C(F)(F)F [TCMDC-140253]	-24.24	–
CCN(CC)CCN(Cc1ccc(-c2ccc(C(F)(F)F)cc2)cc1)C(=O)Cn1c(CCc2cc(F)cc(F)c2F)nc(=O)c2ccccc21 [TCMDC-140955]	88.67	–
O=C(C=Cc1ccccc1C(F)(F)F)NC1CCC(CN2CCC(c3c[nH]c4ccccc34)CC2)CC1 (stereo not shown) [TCMDC-139903]	–	54.81
O=C(/C=C/c1ccccc1O)NC1CCC(CN2CCC(c3c[nH]c4ccccc34)CC2)CC1 (stereo not shown) [TCMDC-139705]	–	20.65
CN(C)CCOc1ccc(NC(=O)NC(C)(C)c2nc(-c3ccc(Cl)c(O)c3)c(-c3ccncc3)[nH]2)cc1 [TCMDC-140744]	-34.41	–
COc1ccc(CCC(C)N2CC(N)C(c3cn(C)c4cnccc34)C2)cc1 (stereo not shown) [TCMDC-124826]	30.72	–
O=C(/C=C/c1ccccc1Cl)NC1CCC(CN2CCC(c3c[nH]c4ccccc34)CC2)CC1 (stereo not shown) [TCMDC-139714]	–	34.23
N#Cc1cc(N(CCCOc2cccc(OC(F)(F)F)c2)Cc2ccccc2C(F)(F)F)ccc1C(F)(F)F [TCMDC-132783]	-11.19	–
COC(=O)c1ccc(CC(C)NCC(O)c2cccc(C(F)(F)F)c2)c(OC)c1 (stereo not drawn) [TCMDC-131469]	14.6	–
Cc1cnc(-c2ccc(NC(=O)N3CCc4cc5nccc(N6CCN7CCC[C@H]7C6)c5cc43)c3ccccc23)o1 [TCMDC-140052]	-7.754	–
COc1ccc2nccc([C@@H](O)CN3CCC(NCc4cc5cc(OC(F)(F)F)ccc5[nH]4)CC3)c2c1 [TCMDC-140692]	96.42	–
